Bioassay records from PubChem BioAssay.
hDAT+cocaine: human DAT dopamine uptake with cocaine, either direction; B-score at 10 µM; AID 449768; Q01959; actives 1.3% (n = 110,000); LLC-PK1 hDAT cells, [14C]-dopamine uptake with cocaine IC80; actives deviate in either direction;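 active means Z score or B-score, a plate-position-corrected score, falls beyond the plate's 99.7% confidence bounds, in either direction; inactive means both scores lie inside the 99.7% bounds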
D1 mod: D1 dopamine receptor (human) allosteric modulation | P21728 | HEK293 D1, CRE-luciferase, dopamine EC30 potentiation; actives deviate in either direction | B-score at 10 µM | actives 5.9% (n = 58,000);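 active means luminescence count or its row- and column-corrected plate score outside the 99.7% band of the plate's sample wells, on either side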
ROCK2 inh: inhibitors of human Rho kinase 2. O75116. purified ROCK2, Kinase-Glo ATP depletion luminescence. inhibition, % at 6 µM. actives 0.35% (n = 60,000). AID 604;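 active means inhibition above the screen-wide mean inhibition plus 3 SD, cut at about 18% in these data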
JNK3 inh: JNK3 (human) kinase inhibition; P53779; purified JNK3 kinase activity, HTS; inhibition, % at 8 µM; actives 0.61% (n = 60,000); in the data active means inhibition above about 17%
Target sequence (P53779 whole entry, looked up): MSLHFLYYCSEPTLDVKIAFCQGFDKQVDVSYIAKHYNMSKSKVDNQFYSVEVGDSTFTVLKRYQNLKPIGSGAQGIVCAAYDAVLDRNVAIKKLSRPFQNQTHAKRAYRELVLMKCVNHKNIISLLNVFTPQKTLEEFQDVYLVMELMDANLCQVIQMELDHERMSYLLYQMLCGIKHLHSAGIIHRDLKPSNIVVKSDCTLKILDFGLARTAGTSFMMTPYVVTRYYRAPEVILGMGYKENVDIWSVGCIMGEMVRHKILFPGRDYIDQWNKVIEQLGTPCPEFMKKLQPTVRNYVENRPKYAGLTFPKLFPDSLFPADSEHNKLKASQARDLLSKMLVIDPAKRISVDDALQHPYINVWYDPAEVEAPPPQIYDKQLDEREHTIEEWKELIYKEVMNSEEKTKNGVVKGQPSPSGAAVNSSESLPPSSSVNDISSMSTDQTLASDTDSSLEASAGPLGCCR
PKA kinase inh: PKA (human) kinase inhibition | PKA Kemptide phosphorylation, Kinase-Glo ATP luminescence | actives 0.1% (n = 65,000) | inhibition, % at 6 µM | AID 524;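 active means inhibition above the screen-wide mean inhibition plus 3 SD, cut at about 21% in these data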
D1 mod confirm: D1 receptor (human) allosteric modulation, confirmed; HEK293 D1 CRE-luciferase, dopamine EC30 potentiation; hits give high values; actives 88% (n = 2,200); shares compounds with D1 mod; luminescence at 10 µM;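 active means luminescence in either of two replicates above the same-plate mean plus 3 SD of the low-dose dopamine control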
D1 ag no DA: activates D1 CRE-luciferase signal without dopamine present; actives 0.8% (n = 1,900); AID 646; shares compounds with D1 mod; HEK293 D1 CRE-luciferase, luminescence, no dopamine; hits give high values; luminescence at 10 µM; in the data active means luminescence above about 3900
Isoprot counter: alters isoproterenol CRE-luciferase response in HEK293 cells; shares compounds with D1 mod; HEK293 D1 CRE-luciferase, isoproterenol EC30 counter-screen; calls only at 10 µM; actives 63% (n = 2,200); AID 647;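 active means luminescence in either replicate above plate mean of wells with a partly effective reference agonist dose plus 3 SD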;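 further: isoproterenol raises cAMP through native beta-adrenoceptor Gs so signal bypasses D1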
Hits are given with their value; - = inactive; . = no result given; + = active, no number. The sample as a whole holds a higher share of hits than the screen did.

SMILES | hDAT+cocaine | D1 mod | ROCK2 inh | JNK3 inh | PKA kinase inh | D1 mod confirm | D1 ag no DA | Isoprot counter
CCC(=O)N1CCc2cc(S(=O)(=O)NCCC(=O)NC3CCCc4ccccc43)ccc21 (configuration not stated) | - | 3.8 | - | - | - | 8544 | - | -
CN(C)C=Nc1ncc2c3ccccc3n(Cc3ccccc3)c2c1C#N | - | - | - | - | - | . | . | .
COc1cc(-c2nc(S(=O)(=O)c3ccccc3)c(N3CCOCC3)o2)cc(OC)c1OC | - | 5.08 | . | . | - | 11504 | - | +
CCOC(=O)C1CCN(CC(=O)Nc2c(C(=O)OC)[nH]c3cccc(Cl)c23)CC1 | - | 3.7 | - | - | - | 9896 | - | +
Cc1ccnc(SCCn2c(N3CCC(C)CC3)nc3c2c(=O)n(C)c(=O)n3C)n1 | - | - | - | - | - | . | . | .
CCOC(=O)c1c(NC(=O)CSc2nnc(-c3cccnc3)o2)sc(C(C)=O)c1C | - | 4 | - | - | - | 6332 | - | +
CCn1c(SCC(=O)N2CCCc3ccccc32)nnc1-c1c[nH]c2ccccc12 | - | - | - | - | - | . | . | .
CCOC(=O)CN1C(=O)N[C@@H](c2ccco2)C(C(=O)OC)=C1C | - | . | . | . | . | . | . | .
CCc1ccccc1NC(=O)CSc1nnc(-c2ccco2)n1N | - | - | - | - | - | . | . | .
CCNc1nc2c(c(=O)n(Cc3ccccc3)c(=O)n2C)n1Cc1ccccc1 | 3 | 4.4 | - | - | - | 8220 | - | +
CCSc1oc(-c2ccco2)nc1S(=O)(=O)c1ccccc1 | - | 2.97 | . | . | - | 24204 | - | +
Brc1ccc(-c2noc3c2-c2nc(-c4ccccc4)sc2CC3)cc1 | - | . | . | . | . | . | . | .
CC(=O)Nc1cc(S(=O)(=O)C(F)(F)F)ccc1Cl | - | - | - | - | - | . | . | .
COc1ccc(-c2nnc3sc(-c4ccco4)nn23)cc1OC | - | - | - | - | - | . | . | .
CCOC(=O)C1=C(C)Nc2ncnn2C1/C=C/c1ccccc1 (configuration not stated) | - | 2.83 | - | - | - | 11572 | - | +
Cc1[nH]nc2c1C(c1ccc(F)cc1)C1=C(CC(C)(C)CC1=O)N2 (configuration not stated) | - | 6.27 | - | - | - | 12860 | - | -
CC1CCCN(C(=O)COC(=O)c2ccc[nH]c2=O)C1 (configuration not stated) | - | . | . | . | . | . | . | .
Cn1nnnc1Sc1ncnc2scc(-c3ccccc3)c12 | - | 5.6 | - | - | - | 22236 | - | +
CC(C)n1c(SCC(=O)Nc2nc3c(s2)CCCC3)nc2c1c(=O)n(C)c(=O)n2C | - | . | . | . | . | . | . | .
CCCC(=O)c1ccc(N2CCN(S(=O)(=O)c3ccccc3)CC2)c(F)c1 | - | 4.8 | - | - | - | - | - | -
COc1ccc(-c2noc(CCCOc3ccccc3)n2)cc1OC | - | . | - | - | - | . | . | .
COc1ccccc1-c1c(C)c(C)nc(N)c1C#N | - | . | - | - | - | . | . | .
CCOC(=O)NC1(C(F)(F)F)NC(=O)N(C2CCCCC2)C1=O (configuration not stated) | - | - | - | - | - | . | . | .
O=S(=O)(Nc1cccc(-c2nc3cccnc3s2)c1)c1ccc2c(c1)OCCO2 | - | 4.6 | - | - | - | 8604 | - | -
c1ccc(COc2ccc(Oc3nc(N4CCCCC4)nc(N4CCOCC4)n3)nn2)cc1 | - | 9.23 | - | - | - | 15844 | - | +
SMILES | hDAT+cocaine | D1 mod | ROCK2 inh | JNK3 inh | PKA kinase inh | D1 mod confirm | D1 ag no DA | Isoprot counter
C=CCN1C(=O)c2oc3ccccc3c(=O)c2C1c1ccc(O)c(OC)c1 (configuration not stated) | . | 8.1 | - | - | - | 10008 | . | -
Nc1nc2sc3c(c2c(=O)s1)CCCC3 | - | 14 | - | - | - | 13312 | - | +
NC(=O)C1CCN(c2nc(-c3ccccc3)nc3ccccc23)CC1 | - | 15 | - | - | - | 24116 | - | +
CCOC(=O)N1CCC(NC(=O)Cn2nc(Cc3ccncc3)c3ccccc3c2=O)CC1 | - | 4.27 | - | - | - | - | - | -
COc1ccc(N2CCN(C(=S)Nc3cc(C)cc(C)c3)CC2)cc1 | - | . | . | . | . | . | . | .
Cc1ccnc(SCCn2c(N3CC(C)CC(C)C3)nc3c2c(=O)n(C)c(=O)n3C)n1 (configuration not stated) | - | 3.02 | - | - | - | 5916 | - | +
COc1ccc(Cc2nnc(NC(=O)c3c(-c4ccccc4)noc3C)s2)cc1OC | . | . | - | - | - | . | . | .
Cc1ccc(NC2c3ncccc3C(=O)N2C2CCCCC2)cc1 (configuration not stated) | - | 11.2 | - | - | - | 13584 | . | +
COc1ccc(N2CCN(C(=O)C(C)(C)Oc3ccc(Cl)cc3)CC2)cc1 | - | - | - | - | - | . | . | .
COc1ccc(-c2nnc(SCC(=O)Nc3cc(C)on3)n2N)cc1OC | - | - | - | - | - | . | . | .
CNC(=O)c1c(N)sc2c1CCCCC2 | - | - | - | - | - | . | . | .
CCOC(=O)N1CCN(C(=O)c2sc3nc(-c4ccc(F)cc4)cn3c2C)CC1 | . | . | - | - | - | . | . | .
CCOc1ccc(-n2cc(C(=O)NCc3ccco3)c3cc(OC)c(OC)cc3c2=O)cc1 | - | - | - | - | - | . | . | .
CCOC(=O)c1c(NC(N)=O)sc(C)c1C | - | 6.7 | - | - | - | 11700 | - | +
Nc1nonc1-n1nncc1-c1ccccc1 | - | 5.9 | . | . | 28 | 10724 | - | +
O=C(CSCC(=O)OCC(=O)c1ccc(Br)cc1)Nc1cccc2ccccc12 | - | . | . | . | . | . | . | .
C=CCn1c(NC(=O)c2ccccc2)c(C#N)c2nc3ccccc3nc21 | . | - | - | - | - | . | . | .
CCSc1nc2c(c(=O)n1CC)SC(C)C2 (configuration not stated) | - | 5.5 | - | - | - | 12712 | - | -
O=C(NCc1cccnc1)c1cccc2c1C(=O)N(C1CCCCC1)C2 | . | 20.7 | - | 25.5 | - | 25588 | - | +
COc1ccc2c(C(F)(F)F)cc(=O)oc2c1C | - | 4.8 | - | - | - | 6684 | - | -
CCCCC(=O)Nc1ccc(C(=O)N2CCN(c3ccccc3OC)CC2)cc1 | . | - | - | - | - | . | . | .
NC(=O)c1cc2ccc(O)cc2oc1=Nc1ccccc1 | - | 5.1 | - | - | - | - | - | -
c1cncc(-c2nc(N3CCCCCC3)c3ccccc3n2)c1 | . | 12 | - | - | - | 14412 | - | +
CCOC(=O)c1cn(-c2ccccc2)nc1-c1ccncc1 | - | 13 | - | - | - | 20136 | - | +
